Assay outcomes as filed in PubChem.
TGFb inhibitor = qHTS for Inhibitors of TGF-b | HepG2 CAGA-GFP TGF-b/SMAD3 reporter, GFP fluorescence, 18 h; TGF-beta stimulated, 500 pg/mL final | Potency, µM (doses to about 46.1 µM), for inactives: at the top dose activity, negative = inhibition, actives largely listed as inhibitors | hit rate 1.2% among 410,000 | AID 588855, 2011; also: potency is read from the fitted curve at half-maximal effect; % is scaled to controls: 0 for no effect and ±100 for the full control effect; nearly all actives have a fitted effect of over 65% in size
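First, reporter cells (HEPG2 CAGA-GFP) rested 2 h at 37 degrees C. Next, compounds were pinned in and TGF-beta added to 500 pg/mL final. After 18 h, GFP was imaged per cell and summed per well.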
HepG2 viability = qHTS for Inhibitors of TGF-b: Cytotox Counterscreen; HepG2 CAGA-GFP viability, ATP luminescence, 18 h; Potency, µM (series often up to 46.1 µM), inactives show at the highest dose activity change, negative = cytotoxicity, usual class: cytotoxic; hit rate 0.76% among 410,000; AID 588856, 2011; also: potency is read from the fitted curve at half-maximal effect
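HepG2 CAGA-GFP cells (1000/well, DMEM with 1% FBS) received compound, then TGF-beta at 500 pg/mL final, and were incubated 18 hours at 37 degrees C. Viability was read by CellTiter-Glo luminescence. Media-only wells were set as complete cell-killing and DMSO as no toxicity.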
DRD3 agonist = qHTS of D3 Dopamine Receptor Agonist: qHTS; D3R DiscoveRx beta-arrestin cells, luminescence, 90 min; AID 652048, 2013; hit rate 0.58% among 410,000; D(3) dopamine receptor (Homo sapiens), P35462; max activation, %; in the data active = max activation above about 30%; also: 0% is about no effect
Target sequence (P35462 whole entry, looked up): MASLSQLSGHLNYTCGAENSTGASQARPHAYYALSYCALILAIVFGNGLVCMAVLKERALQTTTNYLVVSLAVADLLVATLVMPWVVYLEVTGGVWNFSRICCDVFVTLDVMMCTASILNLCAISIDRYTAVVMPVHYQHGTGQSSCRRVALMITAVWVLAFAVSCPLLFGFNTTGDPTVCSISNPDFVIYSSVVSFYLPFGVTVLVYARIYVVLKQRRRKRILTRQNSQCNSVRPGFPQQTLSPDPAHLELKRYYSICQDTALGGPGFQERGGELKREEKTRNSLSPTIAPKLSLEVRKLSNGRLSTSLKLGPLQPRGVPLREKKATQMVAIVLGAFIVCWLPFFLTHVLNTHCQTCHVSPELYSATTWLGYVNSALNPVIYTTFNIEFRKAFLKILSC
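Agonist mode: compounds and dopamine controls were applied to plated cells for 90 min at 37 degrees C after an overnight attachment at 1500 cells/well. Luminescent read-out followed 30 - 60 minutes at room temperature with DiscoveRx detection reagent.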
ATXN2 expr inh = Primary qHTS for Inhibitors of ATXN expression. HEK-293 ATXN2-luciferase reporter, luminescence, 24 h. Potency, µM (highest dose often 57 µM), inactives show top-dose activity change, negative = inhibition, actives largely listed as inhibitors. hit rate 0.72% among 360,000. AID 1745845, 2022; also: potency is read from the fitted curve at half-maximal effect; % is scaled to controls: 0 for no effect and ±100 for the full control effect; nearly all actives have a fitted effect of over 55% in size
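ATXN2-luciferase reporter cells (luciferase flanked by upstream and downstream ATXN2 gene portions) were treated 24 h at 37 °C with compounds at up to 57 uM. SteadyGlo luminescence gave expression; GF-AFC fluorescence gave viability.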
S2 tox = Viability Counterscreen for Primary qHTS for Inhibitors of ATXN expression | Potency, µM (highest dose often 56.7 µM), most hits filed as cytotoxic | S2 cells (HEK-293 line with an ATXN2-luciferase reporter) viability, CellTiter-Fluor protease fluorescence, 24 h | hit rate 0.49% among 400,000; also: potency is read from the fitted curve at half-maximal effect; nearly all actives have a fitted effect of over 40% in size
DRD3 antagonist = qHTS of D3 Dopamine Receptor Antagonist: qHTS; AID 652054, 2013; max response, negative = inhibition, %; D3R cells, DiscoveRx beta-arrestin luminescence, antagonist mode; hits give low values; hit rate 2.5% among 360,000; D(3) dopamine receptor (Homo sapiens), P35462; in the data active = max response below about -50%; inconclusive = no clear call, values can overlap the other calls; also: % is scaled to controls: 0 for no effect and ±100 for the full control effect
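Cells expressing the human receptor were seeded at 1500 cells/well, incubated overnight at 37 degrees C in 5% CO2, then exposed to library compounds with dopamine controls for 90 minutes at 37 degrees C before luminescent detection.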
An asterisk follows results filed as active; i = inactive; ? = inconclusive; . = no result given. Compounds with a hit are over-represented: about 4.7% of the library has one in this group of screens. Unless noted, calls follow the shape of the dose curve; as a rule, active = well fitted curve in the direction sought with a large enough effect; inconclusive = small, poorly fitted or top-dose-only effect, or another doubt; inactive = no such curve, though single readings can be large; an effect the other way counts as inactive or inconclusive.

SMILES	TGFb inhibitor	HepG2 viability	DRD3 agonist	ATXN2 expr inh	S2 tox	DRD3 antagonist
CC#CC[N+](C)(C)CCCCCCCCCCCC	?	-46%	-4	25µM*	?	4
CCN(C(=O)Cn1nc(Cc2cccnc2)c2ccccc2c1=O)c1ccccc1F	?	-22%	-3	.	.	.
CC(=O)/C(C(=N)N1CCN(c2cccc(Cl)c2)CC1)=C(\C)O	10%	-1%	-22	6%	i	0
CC(C)CN(C(=O)CCNC(=O)c1ccc(Cl)cc1)C1CCS(=O)(=O)C1 (stereo unspecified)	-1%	-1%	-14	?	28µM*	-10
CCN(c1ccc(C)cc1C)S(=O)(=O)c1nnc(NC(=O)C(C)(C)C)s1	?	-12%	-9	-16%	i	-74*
O=C(O)c1cc(=O)cc(C(=O)O)[nH]1	-1%	-4%	-17	-6%	i	-82*
COc1cc(OC)c(OC)cc1CN1CCCC(C(=O)c2ccc3c(c2)OCO3)C1 (stereo unspecified)	6%	-30%	-18	-9%	i	-93*
CC(=O)Nc1cccc(C(=O)/C=C/c2ccc(F)cc2)c1	?	13µM*	-14	?	?	-14
Cn1c(=O)n(C)c2cc([N+](=O)[O-])c(N3CCN(C(=O)c4cccc(Cl)c4)CC3)cc21	?	-9%	-14	4%	i	-60*
O=C(COC(=O)/C=C/c1ccc(C(F)(F)F)cc1)NC1CC1	11%	-59%	-1	-23%	i	-64*
CN(C)CCNC(=O)COc1ccc(Cl)cc1Cl	-17%	-4%	1	3%	i	12
COc1ccc(NC(=S)NC(NC(=O)/C=C/c2ccccc2)C(Cl)(Cl)Cl)cc1 (stereo unspecified)	?	-48%	-7	-21%	i	-69*
Cc1ccc(C)c(Cn2c(=O)n(CCCCC(=O)NCc3ccccc3Cl)c(=O)c3ccccc32)c1	-16%	-7%	-12	4%	i	.
CC(=O)c1ccc(NC(=O)CN(C)S(=O)(=O)c2cc3c(cc2Cl)NC(=O)CO3)cc1	-5%	-1%	0	16%	i	.
Cc1ccc(C)c(N2CCN(CCCNC(=O)c3nnc(Cc4ccc(F)cc4Cl)o3)CC2)c1	?	-104%	-37	.	.	.
Cc1oc(-c2cccc(Br)c2)nc1CSc1nc2ncccc2[nH]1	-24%	-29%	7	.	.	.
COCCNc1nc(SC)nc2sc3c(c12)CCN(C)C3	2%	-1%	-9	-3%	i	-9
CCOc1ccc(/C=N/NC(=O)C(=O)N2CCCCCC2)c2ccccc12	7.9µM*	-56%	3	?	?	-8
CCCCCCCCCCCCCC[N+](C)(C)C	.	.	-22	22µM*	?	.
Cc1ccc(-c2nc(=Nc3ccccc3)sn2-c2ccccc2)cc1	3.5µM*	4.5µM*	.	.	.	.
COc1ccc(Cl)cc1N1C(=O)[C@@H]2C[C@H]1CN2Cc1nc2ccccc2nc1C	.	.	.	.	i	.
CC1CN(Cc2c(O)ccc3c2oc(=O)c2ccccc23)CC(C)O1 (stereo unspecified)	-8%	4%	-30	.	?	-66*
CCOC(=O)c1ccccc1NC(=O)CSc1ccc(-c2ccccn2)nn1	8%	-8%	7	3.5µM*	?	16
O=C(Nc1nc(-c2ccccn2)cs1)c1cc(S(=O)(=O)N2CCOCC2)ccc1F	3%	11%	-28	-5%	i	-77*
Cc1ccccc1-c1nc(CSc2nc3c(c(=O)[nH]2)CCC3)c(C)o1	9%	1%	30*	-18%	i	189
SMILES	TGFb inhibitor	HepG2 viability	DRD3 agonist	ATXN2 expr inh	S2 tox	DRD3 antagonist
Cc1c(C(=O)N(C)CC2CCCN(C)C2)cnn1-c1nccc(-c2ccco2)n1 (stereo unspecified)	.	.	.	.	i	.
CCN(CC)C(=O)CSC(Nc1ccc(F)cc1)=C(C#N)C#N	27%	1%	1	0%	i	15
CCOc1ccccc1-c1nc(-c2cc3ccccc3nc2OC)no1	10%	-3%	34*	-7%	i	28
CC(=O)Oc1ccc(C(=O)COC(=O)CNC(=O)COc2ccccc2C)cc1	8%	-2%	.	.	.	.
CCc1cccc(NC(=O)c2ccc(CN3C(=O)C(C)=C(c4ccc(OC)cc4)S3(=O)=O)cc2)c1	5%	4%	-18	14%	i	.
Cc1cccc(NC2=C(NC(=O)c3ccccc3)C(=O)c3ccccc3C2=O)c1	?	-99%	-14	?	?	?
Cc1ccc(-c2cc(C(F)(F)F)n3ncc(-c4ccc(Cl)cc4)c3n2)cc1	7%	7%	3	11%	i	.
O=C1CCC[C@@H]2CC(N(Cc3cc4ccccc4s3)c3ccccc3)C[C@@H]3CCN1[C@H]23 (stereo partly specified)	-7%	21%	.	.	.	.
O=S(=O)(Nc1cccc(S(=O)(=O)N2CCCCCC2)c1)c1ccccc1	-1%	0%	33*	-10%	i	3
CCN(CC)c1ccc(/C=C/c2cccc[n+]2C)c(OC)c1	26%	-16%	-8	3.2µM*	8.9µM*	?
COc1ccc(N2C(=O)N3[C@H](c4cccc(C)c4)[C@@H]4C(=O)N(Cc5ccccc5)C(=O)[C@@H]4[C@]3(Cc3ccccc3)C2=O)cc1	6%	0%	31*	-3%	i	-6
Cc1ccccc1-c1nc(SCC(=O)NCc2ccc(F)cc2)c2c(=O)n(C)c(=O)n(C)c2n1	-19%	3%	1	-3%	i	.
O=C(Nc1cccc(C(=O)O)c1)Nc1ccc2c(c1)OCO2	-4%	-29%	-3	5µM*	i	-16
NC(CCc1ccccc1)c1csc(Nc2ccc(C(=O)c3ccccc3)cc2)n1 (stereo unspecified)	?	16µM*	6	?	?	7
Cn1nnnc1Sc1ncnc2scc(-c3ccc(C#N)cc3)c12	?	-123%	.	10µM*	10µM*	.
CCn1nnnc1Sc1nc(C)nc2scc(-c3ccccc3)c12	14%	15%	.	.	.	.
Cc1ccc(C2c3c(-c4ccccc4O)n[nH]c3C(=O)N2CCCO)cc1 (stereo unspecified)	38%	3%	-11	-30%	?	.
COc1cc2nc(-c3ccc(N4CCN(C)CC4)cc3)nc(NCCN3CCOCC3)c2cc1OC	.	.	.	0.39µM*	.	.
Cc1ncc2c(c1CNC(=O)c1ccc3c(c1)OCO3)CCN(C(=O)c1cccc(-n3cccn3)c1)C2	.	.	.	.	i	.
O=c1oc(-c2ccco2)nc2ccccc12	3%	-40%	0	1%	i	-57*
CCOC(=O)N1CCN(/[N+]([O-])=N/Oc2ccc(C(F)(F)F)cc2[N+](=O)[O-])CC1	-22%	-21%	.	.	.	.
